DRD3 antagonist: antagonists of human D3 dopamine receptor; P35462; D3R cells, DiscoveRx beta-arrestin luminescence, antagonist mode; hits give low values; 360,000 tested, 2.5% active; max response, negative = inhibition, %; in the data active = max response below about -50%; inconclusive = no clear call, values can overlap the other calls; note: % is set by controls: 0 for no effect and ±100 for the full control effect
Target sequence (P35462 whole entry, looked up): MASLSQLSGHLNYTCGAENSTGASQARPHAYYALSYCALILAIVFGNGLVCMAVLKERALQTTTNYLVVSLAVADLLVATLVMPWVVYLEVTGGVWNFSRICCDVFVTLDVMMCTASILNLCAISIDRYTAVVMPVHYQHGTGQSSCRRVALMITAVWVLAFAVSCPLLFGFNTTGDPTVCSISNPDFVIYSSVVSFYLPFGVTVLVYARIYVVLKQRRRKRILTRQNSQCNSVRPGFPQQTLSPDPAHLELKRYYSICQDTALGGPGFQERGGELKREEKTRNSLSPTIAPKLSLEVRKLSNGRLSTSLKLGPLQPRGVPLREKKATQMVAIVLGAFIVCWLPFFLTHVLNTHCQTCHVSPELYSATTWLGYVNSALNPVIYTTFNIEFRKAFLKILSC
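Cells expressing the human receptor were seeded at 1500 cells/well, incubated overnight at 37 degrees C in 5% CO2, then exposed to library compounds with dopamine controls for 90 minutes at 37 degrees C before luminescent detection.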
D3 ag: activates the human D3 dopamine receptor; max activation, %; D3R DiscoveRx beta-arrestin cells, luminescence, 90 min; P35462; AID 652048; 410,000 tested, 0.58% active; in the data active = max activation above about 30%; note: 0% is about no effect
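Agonist-mode cell screen: cells plated at 1500/well and incubated overnight at 37 °C, then exposed to library compounds for 90 min at 37 °C. Detection reagent was added for 30–60 min at room temperature, and luminescence was read.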
PTHR1 ag: PTHR1 (human) receptor agonism; AID 743266; 410,000 tested, 0.075% active; Potency, µM (series often up to 115 µM), inactives show at the top dose activation, hits mostly activators; HEK293 GP2 PTHR1 cells, GloSensor cAMP luminescence, 1 h; Q03431; note: potency is the fitted concentration of half-maximal effect; nearly all actives have a fitted effect of over 55% in size
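HEK-293-derived GP2 cells expressing PTHR1 and a GloSensor cAMP reporter, 3,000/well, plated overnight, given luciferin plus IBMX (each 0.5 mM as added) for 1 h at 37 °C, then compound for 1 h at 37 °C. Luminescence was read after 15 min at room temperature.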
a7 integrin act: integrin-mediated muscular dystrophy alleviation activation; 350,000 tested, 0.064% active; Potency, µM (series often up to 38.3 µM), for inactives: at the top dose activation, most hits filed as activators; alpha7betagal myoblasts, beta-gal FDG fluorescence, 48 h; AID 624291;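 note: potency is the fitted concentration of half-maximal effect; 100% = response of the positive control SU9516; nearly all actives have a fitted effect of over 60% in size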
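Alpha7betagal+/- myoblasts (passage 13) were plated 16-24 hr, then exposed to compounds (1:260 dilution of DMSO stock) for 48 hours at 37C. After MPER lysis, β-galactosidase reporter activity was read as FDG fluorescence (ex 480/em 540) after 30 minutes.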
MBNL1-CUG inh: inhibitors of human MBNL1 binding to CUG repeat RNA; Q9NR56; TR-FRET MBNL1-His/biotin-(CUG)12 binding, 665/545 ratio; Potency, µM (titrated, usually from 57.5 µM), for inactives: top-dose activity change, negative = inhibition, usual class: inhibitors; 280,000 tested, 0.036% active; AID 2675; active = well fitted inhibition curve with a large enough effect in the signal ratio, with a control signal flat, not every such curve was filed as active; inconclusive = small, poorly fitted or top-dose-only effect, or effect the other way, or a change in a side signal; inactive = no such curve, though single readings can be large or run the other way; the % refers to the signal ratio; note: potency is the fitted concentration of half-maximal effect; % is set by controls: 0 for no effect and ±100 for the full control effect
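Inhibition of protein-RNA binding appears as loss of TR-FRET between terbium anti-His antibody on MBNL1-His and streptavidin-XL665 on biotin-(CUG)12. Activity is normalized to buffer-only and uninhibited-complex controls.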
CBFb-RUNX1 inh: CBF-beta/RUNX1 interaction disruption | Q01196+Q13951 | AlphaScreen CBFb-His/RUNX1-biotin binding, biochemical | Potency, µM (titrated, usually from 59.8 µM), for the others: top-dose activity, negative = inhibition, most hits filed as inhibitors | 230,000 tested, under 10 active; note: % of control where 0% means no effect
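Room-temperature protein-protein interaction test with 30 nM each of His-tagged CBF-beta and biotinylated RUNX1, 15 min with compound, then 90 min with nickel plus streptavidin beads. Signal read in AlphaScreen mode.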
* hit, by the source's call; i = inactive; ? = inconclusive; nt = not tested or not shown; [ ] = another dose, or the depositor's remark. Only some compounds are listed: those with a hit (about 2.8% of all), similar ones and a draw of the others. Unless noted, calls come from the whole dose curve; as a rule, active = well fitted curve in the direction sought with a large enough effect; inconclusive = small, poorly fitted or top-dose-only effect, or another doubt; inactive = no such curve, though single readings can be large; an effect the other way counts as inactive or inconclusive.

SMILES | DRD3 antagonist | D3 ag | PTHR1 ag | a7 integrin act | MBNL1-CUG inh | CBFb-RUNX1 inh
COCCn1c(C)cc(C2=NNC(=Nc3ccccc3)SC2)c1C | -58* | 1 | -6% | 26% | 7% | -12%
C=CCc1ccc(OCCN2CCc3ccccc3C2)c(OC)c1 | -75* | -16 | -1% | -29% | -4% | -10%
CC1(C)Cc2c(sc(NC(=O)c3ccc(C(=O)c4ccccc4)cc3)c2C#N)C(C)(C)N1 | -57* | -19 | -67% | 18% | 10% | nt
Cc1cc(C)nc(SCC(=O)N(C)CC(=O)Nc2c(Cl)cccc2Cl)n1 | 4 | -1 | i | ? | nt | nt
Cc1[nH]n(-c2ccc([N+](=O)[O-])cc2)c(=O)c1C=NCCN1CCN(C(=O)c2ccc(F)cc2)CC1 | 21 | 0 | -40%[57.5 µM] | -4% | 18% | 0%
CCC(C)NC(=O)Nc1ccc(Br)cc1 (stereo not drawn) | -23 | -12 | -20% | -14% | -7% | 7%
CN(C)c1ccc(Nc2ccc([N+](=O)[O-])cn2)cc1 | -60* | -9 | ? | ? | ? | nt
O=C1/C(=C/c2ccccc2)CCc2ccc(Cl)nc21 | -73* | -26 | -38% | -54% | nt | nt
COc1cccc(OC)c1OCCN1CCN(C(c2ccccc2)c2ccccc2)CC1 | -109* | -6 | i | -22% | -1% | nt
O=[N+]([O-])c1ccc(N=NN(CCO)CCO)cc1 | -4 | -2 | i | 48% | ? | 8%
O=C(Nc1ccccc1)c1cnc(-c2ccccc2)nc1-c1ccccc1 | 28 | 43* | -21%[57.5 µM] | -22% | 41% | -6%
Cc1nc2c(=O)n(C)c(=O)n(C)c2nc1Cl | -51* | -21 | -19% | -39% | ? | -15%
CCOc1ccccc1C(=O)Nc1cc2c(cc1N1CCOCC1)n(C)c(=O)n2C | nt | -9 | i | nt | nt | nt
CN=c1scc(-c2ccc([N+](=O)[O-])cc2)n1/N=C/c1ccco1 | 9 | 6 | -13% | 19% | ? | ?
CCc1nc2ccccc2c(C(=O)OCC(=O)Nc2cccc(S(=O)(=O)N3CCOCC3)c2)c1C | 105 | 33* | -12%[57.5 µM] | -14%[7.66 µM] | 1% | -14%
CCOC(=O)C1=C(Cn2cnc3ccccc32)NC(=O)NC1c1ccc(Cl)cc1 (stereo not drawn) | 28 | 32* | i | -32%[7.66 µM] | -1% | 1%
CCCCCCCCCCCCN1[C@@H](CC(=O)OC)c2cc(F)cc(F)c2S1(=O)=O | 8 | 31* | -28% | 5% | nt | nt
CN(C)CCOCCOc1ccc(Cl)cc1C(C)(C)C | ? | -12 | ? | -74% | 2% | 5%
CCC(c1nnnn1-c1ccc(OC)cc1)N1CCN(C/C=C/c2ccccc2)CC1 (stereo not drawn) | -57* | -4 | -30% | nt | nt | nt
CCc1noc(C)c1C(=O)Nc1cccc2ncccc12 | 25 | 0 | -27% | 2% | -11% | nt
Cc1cc(C)nc(NC(=O)/C=C/c2ccccc2Cl)n1 | -23 | -2 | i | -47% | 8% | 10%
O=C(CCN1CCN(c2ccccc2)CC1)NNC(=O)c1ccccc1 | -54* | 8 | i | 4% | nt | nt
S=C(NCc1ccco1)NCC1CCCO1 (stereo not drawn) | 8 | 7 | i | -3% | -3% | -1%
O=[N+]([O-])c1ccc(N/N=C/c2sc(N3CCOCC3)nc2-c2ccccc2)c(S(=O)(=O)Nc2ccc(Cl)cc2)c1 | -70* | -29 | -90% | 0% | -2% | 6%
CN(C)CCCOC(=O)c1ccc(Cl)cc1Cl | ? | -38 | i | -14% | -9% | 4%
SMILES | DRD3 antagonist | D3 ag | PTHR1 ag | a7 integrin act | MBNL1-CUG inh | CBFb-RUNX1 inh
C[C@H](CO)N1C[C@H](C)[C@@H](CN(C)C(=O)Nc2ccc3c(c2)OCO3)Oc2c(NC(=O)Nc3ccc(C(F)(F)F)cc3)cccc2C1=O | 94 | 32* | -73% | 0% | nt | nt
CCOC(=O)c1cnc2ccc(OCC)cc2c1Nc1ccc(OCc2ccccc2Cl)cc1 | nt | 3 | -3% | nt | nt | nt
O=C(Cn1c(=O)n(-c2ccc(Cl)cc2)c(=O)c2c3c(sc21)CCCCC3)Nc1cccc(Cl)c1 | nt | 1 | i | nt | nt | nt
OCCN1CCN(c2nc(NCc3ccco3)c3ccccc3n2)CC1 | -82* | -20 | -4%[57.5 µM] | 5% | 0% | 26%
CN1CCC(C2(O)c3ccccc3CSc3sccc32)CC1 (stereo not drawn) | -67* | 0 | -9% | -16% | -7% | -7%
C=CCc1cc(Cl)ccc1OCCOCCNC(C)CC (stereo not drawn) | ? | -16 | i | -52% | 4% | 6%
COc1ccc(NC(=O)CSc2nnnn2C2CCCCC2)c(OC)c1 | -7 | 3 | i | -12% | -3% | nt
CCCCNCCS(=O)(=O)NCc1ccccc1OC | ? | -18 | -12% | 11% | nt | nt
CCOc1ccc(Oc2nc(NCC(C)C)nc(N3CCOCC3)n2)nn1 | nt | 2 | -4% | nt | nt | nt
O=C1c2ccccc2C(=O)N1CCCCSc1nc2ccccc2o1 | 3 | 1 | -13% | -27% | 3% | ?
CCOC(=O)[C@H](CCc1ccccc1)N[C@@H](C)C(=O)N1CCC[C@H]1C(=O)O | 0 | -9 | -19% | nt | -11% | 7%
COc1ccc(Br)cc1CN1CCCC(C(=O)N2CCCCC2)C1 (stereo not drawn) | -89* | -9 | -46% | -13% | 0% | -5%
CC1(C)Oc2ccc(C(=O)N/N=C/c3ccc(O)cc3)cc2NC1=O | -7 | 6 | i | -16% | 15% | nt
O=c1nc2ccccc2c2n1CC(CN1CCN(c3ccccc3)CC1)N2 (stereo not drawn) | nt | nt | nt | nt | nt | 14%
CCOC(=O)c1c(NC(=O)C2=C(C)NC(=S)NC2c2ccc(C)cc2)sc(C)c1C (stereo not drawn) | -53* | -13 | -21% | 52% | 48% | -2%
Cc1cccc(CS(=O)(=O)c2ncc(Cl)c(C(=O)Nc3c(C)cccc3C)n2)c1 | -100* | -24 | -23% | -64% | -3% | nt

Source: PubChem (National Center for Advancing Translational Sciences (NCATS))
